Results as given in PubChem BioAssay (Tox21).
Results filed as inconclusive are left out. Calls of active or inactive are those of the source. Calls follow the shape of the dose curve; as a rule, active = well fitted activation curve with a large enough effect in the repeat runs; inconclusive = weak or mixed curves; inactive = flat fitted curve, though single readings scatter.

assay: A CellTox Green Cytotoxicity Assay to monitor cytotoxicity in HEK293 cells - 24 hour (AID 1224875); settings: CellTox Green fluorescence; series mostly up to 76.8 µM; activity change: at the top concentration
How it was run: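 Fluorescence intensity, read at 0, 8, 16, 24, 32 and 40 h of compound treatment, reflected dye binding to DNA of dead HEK293 cells; compounds (23 nL, DMSO) were added 5 h after plating cells with reagent.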
% is scaled to controls: 0 for no effect and ±100 for the full control effect.
Also: nearly all actives have a fitted effect of over 45% in size.

Compound	activity change
C=CC(=O)OCCCCCCCCCC	16.1% (inactive)
O=C(O)c1ccc2c(c1)nc(C(=O)NC1CCN(C3CC3)CC1)n2Cc1cc(-c2ccc(Cl)s2)on1	1.12% [at 15.8 µM, active compounds read high] (inactive)
CC(COc1ccccc1)NC(C)C(O)c1ccc(O)cc1 (stereo unspecified)	-3.61% [at 35.3 µM, active compounds read high] (inactive)
Clc1nc2ccccc2nc1Cl	1.91% (inactive)
CCCCCCCCCCCC(=O)OCC	0.0708% (inactive)
CCCOC(C)=O	-13.9% (inactive)
Cc1c(-c2cccnc2)c2ccccc2n1CCCCC(=O)O	-14.2% (inactive)
CCC(=O)O[C@@H]1C[C@H]2CC[C@]1(C)C2(C)C	-6.96% (inactive)
O=[N+]([O-])c1cccc(I)c1	23.5% (inactive)
O=C(O)c1c2ccccc2cc2ccccc12	13.1% (inactive)
O=C(O)c1cccnc1Nc1cccc(C(F)(F)F)c1	-13.2% [at 35.3 µM, active compounds read high] (inactive)
Cc1ccc2ccccc2c1[N+](=O)[O-]	10.6% (inactive)
O=c1c2ccccc2oc2ccccc12	-1.97% (inactive)
CCc1cnc(C(=O)O)c(C(=O)O)c1	-0.915% (inactive)
C=CC(O)CCCCC (stereo unspecified)	3.24% (inactive)
COc1cccc([C@H](O)C2CCN(CCc3ccc(F)cc3)CC2)c1OC	-13.3% (inactive)
Cc1nc2sccn2c(=O)c1CCN1CCC(=C(c2ccc(F)cc2)c2ccc(F)cc2)CC1	0.281% [at 35.3 µM, active compounds read high] (inactive)

Compound	activity change
C=C(C)C(=O)OCCCCCCCCCCOC(=O)C(=C)C	15.7% (inactive)
C=CC(=O)NC(C)(C)C	-13.9% (inactive)
Sc1nc(S)nc(S)n1	-10.1% [at 35.3 µM, active compounds read high] (inactive)
CCCc1ccc(OC)cc1	0.446% (inactive)
CC1=C(C)C(=O)C(CCCCC#CCCCC#CCO)=C(C)C1=O	-5.98% [at 35.3 µM, active compounds read high] (inactive)
C(/C=C/C=C/Nc1ccccc1)=Nc1ccccc1	0.0397% (inactive)
OCC(O)c1ccccc1 (stereo unspecified)	20.7% (inactive)
CO[C@@H]1[C@@H](O[C@@H]2O[C@H](C)[C@@H](O[C@H]3C[C@@](C)(O)[C@@H](O)[C@H](C)O3)[C@H](N(C)C)[C@H]2O)[C@@H](CC=O)C[C@@H](C)[C@@H](O[C@@H]2CC[C@H](N(C)C)[C@@H](C)O2)/C=C/C=C/C[C@@H](C)OC(=O)C[C@H]1OC(C)=O	2.28% [at 35.3 µM, active compounds read high] (inactive)
CC(=O)Nc1ccccc1O	19.1% (inactive)
O=C(OCCN1CCOCC1)c1cccnc1Nc1cccc(C(F)(F)F)c1	-17.6% [at 35.3 µM, active compounds read high] (inactive)
Oc1ccc(Oc2ccccc2)cc1	27.3% (inactive)
C=C[Si](OCC)(OCC)OCC	-0.495% (inactive)
O=[N+]([O-])c1ccccc1CCO	-18.4% (inactive)
O=C(Cl)c1cc(Cl)cc(Cl)c1	-3.61% (inactive)
CCC1=C(C)CN(C(=O)NCCc2ccc(S(=O)(=O)NC(=O)NC3CCC(C)CC3)cc2)C1=O (stereo unspecified)	2.06% [at 35.3 µM, active compounds read high] (inactive)
CCCCCC1CCC(=O)O1 (stereo unspecified)	4.12% (inactive)
CCOc1cc(OCC)c(C(C)=O)cc1OCC	3.58% (inactive)

assay: A CellTox Green Cytotoxicity Assay to monitor cytotoxicity in HepG2 cells - 16 hour (AID 1224876); settings: CellTox Green fluorescence; series mostly up to 76.8 µM; cytotoxicity increase: at the top concentration
How it was run: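 Using 1536-well format, dye-containing HepG2 suspension was seeded, allowed 5 h at 37 C/5% CO2, dosed by pintool with compounds, positive and negative controls, and imaged for fluorescence across 40 h.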

Compound	cytotoxicity increase
C=CC(=O)OCCCCCCCCCC	9.34% (inactive)
O=C(O)c1ccc2c(c1)nc(C(=O)NC1CCN(C3CC3)CC1)n2Cc1cc(-c2ccc(Cl)s2)on1	-9.11% [at 15.8 µM] (inactive)
CC(COc1ccccc1)NC(C)C(O)c1ccc(O)cc1 (stereo unspecified)	-7.68% [at 35.3 µM] (inactive)
Clc1nc2ccccc2nc1Cl	-9.4% (inactive)
CCCCCCCCCCCC(=O)OCC	1.9% (inactive)
CCCOC(C)=O	-4.56% (inactive)
Cc1c(-c2cccnc2)c2ccccc2n1CCCCC(=O)O	0.299% (inactive)
CCC(=O)O[C@@H]1C[C@H]2CC[C@]1(C)C2(C)C	-3.22% (inactive)
O=[N+]([O-])c1cccc(I)c1	-0.0125% (inactive)
O=C(O)c1c2ccccc2cc2ccccc12	-5.9% (inactive)
O=C(O)c1cccnc1Nc1cccc(C(F)(F)F)c1	-4.14% [at 35.3 µM] (inactive)
Cc1ccc2ccccc2c1[N+](=O)[O-]	-7.79% (inactive)
O=c1c2ccccc2oc2ccccc12	5.72% (inactive)
CC(=O)c1ccc(Cl)c(Cl)c1Cl	7.76% (inactive)
CCc1cnc(C(=O)O)c(C(=O)O)c1	-1.29% (inactive)
C=CC(O)CCCCC (stereo unspecified)	-0.349% (inactive)
COc1cccc([C@H](O)C2CCN(CCc3ccc(F)cc3)CC2)c1OC	1.18% (inactive)
Cc1nc2sccn2c(=O)c1CCN1CCC(=C(c2ccc(F)cc2)c2ccc(F)cc2)CC1	0.995% [at 35.3 µM] (inactive)
C=C(C)C(=O)OCCCCCCCCCCOC(=O)C(=C)C	0.773% (inactive)

Compound	cytotoxicity increase
C=CC(=O)NC(C)(C)C	1.76% (inactive)
COc1ccc(C(=O)Nc2ccccc2)cc1[N+](=O)[O-]	3.91% (inactive)
Sc1nc(S)nc(S)n1	-1.88% [at 35.3 µM] (inactive)
CCCc1ccc(OC)cc1	4.17% (inactive)
CC(C)CC(C)(C)C	-5.22% (inactive)
CC1=C(C)C(=O)C(CCCCC#CCCCC#CCO)=C(C)C1=O	-1.59% [at 35.3 µM] (inactive)
C(/C=C/C=C/Nc1ccccc1)=Nc1ccccc1	-9.64% (inactive)
OCC(O)c1ccccc1 (stereo unspecified)	11.6% (inactive)
CO[C@@H]1[C@@H](O[C@@H]2O[C@H](C)[C@@H](O[C@H]3C[C@@](C)(O)[C@@H](O)[C@H](C)O3)[C@H](N(C)C)[C@H]2O)[C@@H](CC=O)C[C@@H](C)[C@@H](O[C@@H]2CC[C@H](N(C)C)[C@@H](C)O2)/C=C/C=C/C[C@@H](C)OC(=O)C[C@H]1OC(C)=O	-0.838% [at 35.3 µM] (inactive)
O=C1c2ccccc2C(=O)C1c1ccc2ccccc2n1	-14.1% [at 35.3 µM] (inactive)
CC(=O)Nc1ccccc1O	11.6% (inactive)
O=C(OCCN1CCOCC1)c1cccnc1Nc1cccc(C(F)(F)F)c1	-9.43% [at 35.3 µM] (inactive)
C=C[Si](OCC)(OCC)OCC	-16.8% (inactive)
O=[N+]([O-])c1ccccc1CCO	-5.16% (inactive)
O=C(Cl)c1cc(Cl)cc(Cl)c1	-4.48% (inactive)
CCC1=C(C)CN(C(=O)NCCc2ccc(S(=O)(=O)NC(=O)NC3CCC(C)CC3)cc2)C1=O (stereo unspecified)	5.35% [at 35.3 µM] (inactive)
CCCCCC1CCC(=O)O1 (stereo unspecified)	8.86% (inactive)
CCOc1cc(OCC)c(C(C)=O)cc1OCC	0.706% (inactive)
